Here are results for 13 molecules from PubChem BioAssay (NCI).

Each structure is given as a SMILES string. The panel holds about 83,000 compounds, 20% with a hit somewhere; the sample as a whole holds those more often.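 Negative percent growth values reflect cell death: -40 means 40% of the cells present at the start died, and -100 means all died.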 Unmarked numbers belong to inactive results. The source made the active and inactive calls. The calls were made as follows: active = growth percent below 10; inactive = the rest.

Holding throughout (assay): NCI-60 one-dose screen, 48 h (100 = growth as untreated, 0 = no growth, -100 = all killed)
Conditions in all cases: 10 µM unless noted

Assay [1] concerns SR leukemia.
Assay [2] concerns RPMI-8226 leukemia.
Assay [3] relates to OVCAR-8 ovarian.
In assay [4] the test system is OVCAR-4 ovarian.
Assay [5] relates to SK-OV-3 ovarian.
The subject of assay [6] is IGROV1 ovarian.
Assay [7] deals with OVCAR-3 ovarian.
Assay [8] deals with HS 578T breast.
For assay [9], the system named is NCI/ADR-RES ovarian.

As for `CSC(SC)=C(C#N)c1nc2ccccc2s1`, the growth in [1] is 81.2%; in [2] it was 25%; in [3], 70.2%; in [4] it was 68.1%; in [5], 19.6%; in assay [6] it was 49.3%. Besides, the growth was 70% in [7], 77.1% in assay [8] and 76.7% in [9].
As to `CC(C)=CCNc1ncnc2c1ncn2C1OC(CO)C(O)C1O` (stereo unspecified), the growth is 1.23% [1 mM] (active) in assay [1]; -40.1% [1 mM] (active) in [2]; -40.8% [1 mM] (active) in [3]; -2.16% [1 mM] (active) in assay [4]; -21.5% [1 mM] (active) in assay [5]; 4.13% [1 mM] (active) in assay [6]. Also, the growth in assay [7] is -69.9% [1 mM] (active); in assay [8] it was -16.8% [1 mM] (active); in assay [9] it was -33.2% [1 mM] (active).
Consider `COc1cc(/C=N/Nc2ccc(Br)cc2)cc(OC)c1OC`, for which the growth in assay [1] was 68.8%; in [2], 58.4%; in [3] it was 54.8%; in assay [4] it was 51%; in assay [5], 85.2%; in assay [6], 57.3%. In addition, the growth was 63.3% in assay [7], 80% in assay [8] and 57.2% in assay [9].
Take `O=C(Nc1cc(Cl)ccc1O)c1cccc(Nc2ccnc(C(F)(F)F)c2)c1`: the growth was 25% in [1]; 3.8% (active) in assay [2]; 39.4% in [3]; 33.8% in assay [4]; 56.4% in [5]; 75.7% in [6]. For the same molecule, the values for the growth in assay [7], in assay [8] and in assay [9] were 53.4%, 60.4% and 15.2%, respectively.
With `CN(Cc1cc(Br)cc(Br)c1O)Cc1cc(Br)cc(Br)c1O`, the growth in assay [1] is 33.8%; in assay [2], 27.6%; in [3] it was 16.6%; in [4], 15.7%; in assay [5], 56.4%; in assay [6], 29.9%. Also, the growth in [7] was 4.97% (active); in assay [8] it was 58.9%; in assay [9], 9.38% (active).
On to `CCN(CC)CCN1C(=O)c2c(c(C)c3c(oc4ccc(O)cc43)c2C)C1=O`, for which the growth in assay [1] was 28.5%; in [2] it was -37.3% (active); in assay [3], -5.2% (active); in assay [4], 14.9%; in [5], 101%; in [6] it was 1.64% (active). For the same molecule, the growth is -68.2% (active) in assay [7], 72.9% in assay [8] and 21.7% in assay [9].
Regarding `CCN(CC)c1ccc(/C=N/NC(=O)Cc2ccc(Nc3ccnc(C(F)(F)F)c3)cc2)c(O)c1`, the growth in [1] is 19.7%; in assay [2] it was 25.8%; in assay [3] it was 28.8%; in assay [4] it was 20.9%; in [5], 28%; in assay [6], 25.1%. The results for the growth in assay [7], in [8] and in [9] were 32.4%, 37.7% and 18.3%, respectively.
As to `O=C(NNC(=O)c1ccc(NC(=O)c2ccccn2)cc1)Nc1ccc2ccccc2c1`, the growth in assay [1] was 126%; in assay [2] it was 109%; in assay [3] it was 102%; in assay [4], 106%; in assay [5], 115%; in assay [6], 109%. Besides, the growth in [7] is 126%; in assay [8] it was 111%; in assay [9] it was 106%.
With `Cc1nc2cc(O)c(O)cc2cc1Oc1ccc(NC(=O)Nc2ccc(Cl)c(Cl)c2)cc1`, the growth in assay [1] was 8.95% (active); in assay [2] it was 75.7%; in assay [3], 47.7%; in assay [4], 67.7%; in assay [5] it was 44.9%; in assay [6] it was 67.1%. The growth was 67.9% in assay [7], 105% in [8] and 59% in assay [9].
`Cc1ccc(C2CC(c3nc(-c4ccc(Cl)cc4)oc3C)=NN2C(=O)c2ccncc2)cc1` (stereo unspecified): the growth was 92.9% in [1]; 83.2% in [2]; 90.4% in [3]; 82.5% in assay [4]; 92.3% in assay [5]; 70.7% in assay [6]. The growth in assay [7] was 90.7%; in [8] it was 83.1%; in [9], 88.1%.
On to `C=CCOC(=O)C1=C(C)N(CC)C(=O)NC1c1c(Cl)n(C)c2ccccc12` (stereo unspecified), for which the growth is 96.1% in [1]; 93.8% in assay [2]; 98.2% in [3]; 103% in assay [4]; 102% in assay [5]; 98.9% in assay [6]. The growth is 108% in [7], 96.4% in assay [8] and 94.1% in assay [9].
Regarding `CCOC(=O)C(Cc1ccc(OC)cc1)C(=O)OCC`, the growth in assay [1] was 11.6%; in [2] it was 0.799% (active); in assay [3], 26.4%; in assay [4] it was 56.4%; in [5] it was 50%; in assay [6] it was 28.1%. Besides, the growth is 2.41% (active) in assay [7], 6.32% (active) in assay [8] and 17.9% in [9].
For `C[C@]1(O)CC(=O)[C@]2(O)C3=C(C=C[C@]2(O)C1)C(=O)c1c(O)cccc1C3=O`, the growth in assay [1] was 10.5%; in assay [2], -0.202% (active); in assay [3], -12.6% (active); in assay [4], -97.9% (active); in assay [5] it was 98.8%; in [6] it was 27.1%. For the same molecule, the growth in assay [7] is -32.8% (active); in assay [8], 71.8%.
